# Results from PubChem BioAssay (NCATS).
# Results filed as inconclusive are left out. A number with no mark means an inactive call. The source made the active and inactive calls. Calls come from the whole dose curve; as a rule, active = well fitted activation curve with a large enough effect; inconclusive = small, poorly fitted or top-dose-only effect; inactive = flat fitted curve, though single readings scatter.
# Experiment: qHTS for Activators of Parkin Expression: LOPAC Validation Assay (NLuc Reporter) (AID 720572;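 for activation: 0% = DMSO and 100% = positive control compound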)
# Conditions: Parkin promoter NanoLuc reporter cells, luminescence; series mostly up to 46.1 µM; activation: at the top concentration
# Excerpt: Parkin is an E3 ubiquitin ligase localized in the cytosol of cells expressed in many tissues, including brain, skeletal muscle, heart and liver tissues. One hour after stress induction by mitochondrial uncouplers (which mimic mitochondria damage by decreasing the mitochondrial inner membrane electrochemical gradient that is used to produce ATP), Parkin translocates from the cytosol to mitochondria in many cultured cell types, including neurons and HeLa cells. Administration of other mitochondrial poisons, such as Paraquat and azide in cells lacking mitochondrial DNA (mtDNA), induces Parkin translocation to mitochondria. […] It was proposed that Parkin (together with Pink1) mediates a mitochondrial quality control pathway to maintain organelle population fidelity by removing damaged mitochondria. Understanding the normal physiologic role of Parkin (and Pink1) may uncover novel treatment strategies for sporadic Parkinson's disease patients with mutation in these genes.
# A cell based qHTS in 1536 well format was developed assess modulation of Parkin expression using a neuronal cell line that stably expresses a stably expresses a luminescent coincidence reporter (FLuc and NLuc reporters) behind the Parkin promoter. The LOPAC library is used to validate the assay for quantitative high-throughput screening. The data herein reports the signal from the NLuc reporter. An increase in this signal = activation of Parkin expression. For this assay , a positive control normalized signal increase corresponding to a high quality qHTS curve class in both luminescent channels is the desired outcome for this assay.
# NIH Chemical Genomics Center [NCGC]
# NIH Molecular Libraries Probe Centers Network [MLPCN]
# Assay Submitter (PI): Richard Youle, National Institute of Neurological Disorders and Strokes (NINDS), NIH
# [1] Narendra, D., et al., Parkin is recruited selectively to impaired mitochondria and promotes their autophagy. J Cell Biol, 2008. 183(5): p.
# [2] Suen, D.F., et al., Parkin overexpression selects against a deleterious mtDNA mutation in heteroplasmic cybrid cells. Proc Natl Acad Sci U S A, 2010. […] 11835-40.
# [3] Cheng K, Inglese J. A coincedence reporter-gene system for high-throughput screening. Nat Methods. 2012: 9(10);937
# Five microliters (1,500 cells/well) of the Parkin coincidence reporter cells were seeded to 1536 well assay plates (Greiner Catalog # 789173-F) and incubated at 37 C, 5% CO2 for 24 hours. Compounds (23 nL) were pinned using the Kalypsys robotic system equipped with 1536 pin head adaptor in 7-point dose response. The assay plates were incubated for additional 24 hr at 37 C, 5% CO2 followed by a volume reduction in each well to 2 uL using an automated plate washer/aspirator. Following the volume reduction,2 uL of FLuc detection reagent and plates were incubated for 10 minutes at room temperature. The FLuc luminescence signal was obtained using the PerkinElmer ViewLux plate imager and then 2 uL of NanoLuc detection reagent was added to the plates. After another 10 minute incubation, NanoLuc signal was obtained using the PerkinElmer ViewLux plate imager as before. Data from each channel was normalized to DMSO (neutral control) and the positive control compounds (100%).
# Potency is the fitted concentration of half-maximal effect.
SMILES,activation,Potency
Cc1ccc(Cl)c(Nc2ccccc2C(=O)O)c1Cl,11.6%,–
O=C(O)CN(CCOCCOCCN(CC(=O)O)CC(=O)O)CC(=O)O,-1.16%,–
COCC(=O)O[C@]1(CCN(C)CCCc2nc3ccccc3[nH]2)CCc2cc(F)ccc2[C@@H]1C(C)C,-11.7%,–
C(=C\c1ccccc1)/CN1CCN(C(c2ccccc2)c2ccccc2)CC1,-9.88%,–
Cc1ccc(=O)n(-c2ccccc2)c1,-2.35%,–
CCCC(C(=O)OCCN(CC)CC)(c1ccccc1)c1ccccc1,-4.31%,–
CN(C)CC/C=C1\c2ccccc2COc2ccccc21,5.23%,–
CN(C)CCCN1c2ccccc2Sc2ccc(C(F)(F)F)cc21,-3.24%,–
CN1CCN(C2=Nc3ccccc3Oc3ccc(Cl)cc32)CC1,-0.995%,–
CC(C)COCC(CN(Cc1ccccc1)c1ccccc1)N1CCCC1 (stereo not given),-6.17%,–
CCCCNC(=O)NS(=O)(=O)c1ccc(C)cc1,9.43%,–
CCN(CC)CC(=O)Nc1c(C)cccc1C,0.0771%,–
CC(C(=O)O)c1ccc(CC2CCCC2=O)cc1 (stereo not given),3.07%,–
OCCN1CCN(CCCN2c3ccccc3C=Cc3ccccc32)CC1,-3.8%,–
COc1cc2c(cc1OC)-c1cc(=Nc3c(C)cc(C)cc3C)n(C)c(=O)n1CC2,13.4%,–
CCN1CCC[C@H]1CNC(=O)c1c(O)c(Cl)cc(Cl)c1OC,-3.08%,–
O=C(CCCN1CCC(O)(c2cccc(C(F)(F)F)c2)CC1)c1ccc(F)cc1,-5.71%,–
CC(=O)Oc1cc(C(C)C)c(OCCN(C)C)cc1C,-0.23%,–
O=C(O)CP(=O)(O)O,-1.52%,–
CCOC(=O)c1cnc2c(cnn2CC)c1NN=C(C)C,11.8%,–

SMILES,activation,Potency
CCOC(=O)C1=C(C)NC(C)=C(C(=O)OC)C1c1cccc(Cl)c1Cl (stereo not given),–,2.59 µM (active)
CC(C)(Oc1ccc(CCNC(=O)c2ccc(Cl)cc2)cc1)C(=O)O,19.5%,–
CCN(Cc1ccncc1)C(=O)C(CO)c1ccccc1 (stereo not given),-2.9%,–
CCCN(CCC)C(=O)C(CCC(=O)O)NC(=O)c1ccccc1 (stereo not given),3.14%,–
CCN1CCc2nc(N)oc2CC1,4.17%,–
CC(=O)Nc1nnc(S(N)(=O)=O)s1,2.62%,–
CCc1c(C)[nH]c2c1C(=O)C(CN1CCOCC1)CC2 (stereo not given),1.42%,–
CCOC(=O)C1=C(C)NC(C)=C(C(=O)OC)C1c1cccc([N+](=O)[O-])c1 (stereo not given),–,1.46 µM (active)
CC(=O)OCC1=C(C(=O)O)N2C(=O)[C@@H](NC(=O)Cc3cccs3)[C@H]2SC1,-2.6%,–
CN/C(=C\[N+](=O)[O-])NCCSCc1ccc(CN(C)C)o1,0.839%,–
COC(=O)[C@H]1[C@H]2C[C@@H]3c4[nH]c5cc(OC)ccc5c4CCN3C[C@H]2C[C@@H](OC(=O)c2cc(OC)c(OC)c(OC)c2)[C@@H]1OC,28.9%,–
CC(C)NNC(=O)c1ccncc1,-1.47%,–
Cc1nnc(SCC2=C(C(=O)O)N3C(=O)[C@@H](NC(=O)Cn4cnnn4)[C@H]3SC2)s1,-0.487%,–
Nc1nc(N)c2nc(-c3ccccc3)c(N)nc2n1,-6.81%,–
COC(=O)C1=C(C)NC(C)=C(C(=O)OCCN(C)Cc2ccccc2)C1c1cccc([N+](=O)[O-])c1 (stereo not given),–,16.4 µM (active)
CCN(CC)CCNC(=O)c1ccc(NC(C)=O)cc1,2.25%,–
CNCCC(Oc1ccccc1OC)c1ccccc1 (stereo not given),-2.34%,–
NC(N)=NC(=O)Cc1c(Cl)cccc1Cl,3.17%,–
N[C@@H](COP(=O)(O)O)C(=O)O,-3.01%,–
C=CCc1ccccc1OCC(O)CNC(C)C (stereo not given),-1.21%,–
